Source: PubChem BioAssay (NCI)
The panel holds about 83,000 compounds, 20% with a hit somewhere; the sample as a whole holds those more often.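 Single-concentration screen, 48 h exposure, 96-well plates. Endpoint: percent growth. Below 10 = active.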 A number with no mark means an inactive call. Activity calls are given as the source filed them.

Tests used:
Assay in all cases: NCI-60 one-dose screen, 48 h (100 = growth as untreated, 0 = no growth, -100 = all killed)
Details in all cases: 10 µM unless noted
SR leukemia = tested on: SR leukemia
RPMI-8226 leukemia = tested on: RPMI-8226 leukemia
OVCAR-8 ovarian = tested on: OVCAR-8 ovarian
OVCAR-5 ovarian = tested on: OVCAR-5 ovarian
OVCAR-4 ovarian = tested on: OVCAR-4 ovarian
SK-OV-3 ovarian = tested on: SK-OV-3 ovarian
IGROV1 ovarian = tested on: IGROV1 ovarian
OVCAR-3 ovarian = tested on: OVCAR-3 ovarian
HS 578T breast = tested on: HS 578T breast
NCI/ADR-RES ovarian = tested on: NCI/ADR-RES ovarian
T-47D breast = tested on: T-47D breast
BT-549 breast = tested on: BT-549 breast
MDA-MB-435 melanoma = tested on: MDA-MB-435 melanoma
SW-620 colon = tested on: SW-620 colon
MCF7 breast = tested on: MCF7 breast
HCT-116 colon = tested on: HCT-116 colon
HCC-2998 colon = tested on: HCC-2998 colon
KM12 colon = tested on: KM12 colon

Row | Structure (SMILES) | growth (SR leukemia) | growth (RPMI-8226 leukemia) | growth (OVCAR-8 ovarian) | growth (OVCAR-5 ovarian) | growth (OVCAR-4 ovarian) | growth (SK-OV-3 ovarian) | growth (IGROV1 ovarian) | growth (OVCAR-3 ovarian) | growth (HS 578T breast) | growth (NCI/ADR-RES ovarian) | growth (T-47D breast) | growth (BT-549 breast) | growth (MDA-MB-435 melanoma) | growth (SW-620 colon) | growth (MCF7 breast) | growth (HCT-116 colon) | growth (HCC-2998 colon) | growth (KM12 colon)
1 | COC(=O)C1=Nc2ccc(F)cc2/C1=C\c1sc(Nc2ccc(O)cc2)nc1O | 24.2% | 62% | 83% | 98% | 64.8% | 102% | 68.5% | 19.8% | 46.1% | 94.5% | 62.4% | 35% | 0.954% (active) | 65.9% | 22% | 64% | 79.3% | 49.5%
2 | CCN(CC)S(=O)(=O)c1ccc(S(=O)(=O)N2CCC[C@@H](C(=O)N3CCN(C(=O)OC(C)(C)C)CC3)C2)cc1 | 31.7% | 53.7% | 63.3% | 102% | 26.1% | 90.5% | 86.1% | 73.5% | 87.2% | 62% | 44.5% | 61.5% | 60.6% | 80.4% | 49.3% | 54.1% | 89.6% | 76.9%
3 | O=C(CSc1nnc2sc(Nc3cccc(Cl)c3)nn12)c1ccc(F)cc1 | 90.9% | 94.9% | 102% | 95.1% | 101% | 82.1% | 101% | 106% | 97.4% | 96.4% | 76.4% | 97.8% | 100% | 99% | 90.4% | 85.8% | 103% | 95.8%
4 | CCC/C(=N\NC(N)=O)C(OC)OC | 120% | 121% | 98.6% | 97.1% | 89% | 116% | 123% | 104% | 125% | 99.6% | 114% | 110% | 110% | 110% | 90.8% | 102% | 99.3% | 97.7%
5 | O=C1C(Cl)=C(NCCN2CCOCC2)C(=O)c2ncccc21 | -17.9% (active) | 20.4% | 31.1% | -22.8% (active) | 95.8% | 41.5% | -58.8% (active) | -63.5% (active) | 1.02% (active) | 67.8% | -40.8% (active) | -91.5% (active) | 102% | -29.5% (active) | -50% (active) | -51.9% (active) | 31.8% | 62.9%
6 | N#CC(C#N)N=Nc1ccc(Cl)cc1Cl | 48.1% | 50.8% | 94% | 104% | 71.4% | 77% | 89.5% | 62% | 103% | 103% | 24.3% | 94.8% | 111% | 87.3% | 73.6% | 66.1% | 109% | 101%
7 | Cn1cc(-c2csc(-c3cn(C)c4ccc(Br)cc34)n2)c2cnccc21 | -29.6% (active) | -37.3% (active) | -49.4% (active) | -67.3% (active) | -50.9% (active) | 96.5% | -91.5% (active) | -92.9% (active) | -40% (active) | -69.5% (active) | -47.3% (active) | 86.2% | -87.6% (active) | -70% (active) | -74.7% (active) | -89.8% (active) | -84.3% (active) | -87.4% (active)
8 | COC(=O)C1=C(C(=O)Nc2cccnc2)C2OC1(C(Cc1ccccc1)Oc1ccccc1)C1OC21 (stereo unspecified) | -23.7% (active) | -11.8% (active) | 86.4% | 79.7% | 75% | 98.3% | 77.7% | -53.5% (active) | 101% | 103% | -46.7% (active) | 61.5% | 77.8% | -64.9% (active) | 24.9% | -46.3% (active) | 105% | 96.8%
9 | N#Cc1c(Nc2ccc(F)cc2)n[nH]c1-c1cccs1 | 107% | 97.3% | 105% | 100% | 92% | 115% | 71.8% | 109% | 101% | 100% | 86% | 98.3% | 99.5% | 101% | 80.9% | 100% | 98.6% | 98.1%
10 | Cc1ccc(-c2csc(NC(=O)N3CCN(c4cc5c(cc4F)c(=O)c(C(=O)O)cn5C4CC4)CC3)n2)cc1 | 18.2% | 4.84% (active) | 7.72% (active) | 23.2% | 33.5% | -11.6% (active) | 17% | 7.6% (active) | 38.6% | 21.8% | 11.5% | 3.9% (active) | 17.6% | 27.2% | 6.05% (active) | 11.4% | 32.9% | 11.4%
11 | Cc1[nH]c(C(=O)Nc2ccc(C(N)=O)cc2NC(C)C)c(Cl)c1Cl | 103% | 87.8% | 92.4% | 104% | 92.4% | 113% | 85.1% | 96.3% | 82.6% | 88.2% | 82.6% | 93% | 101% | 96.1% | 92% | 81% | 108% | 98.9%
12 | O=c1nc(Nc2nc3ccccc3s2)[nH]c(=O)c2ccccc12 | 90.7% | 106% | 103% | 107% | 102% | 64.3% | 100% | 109% | 109% | 103% | 78.9% | 97.5% | 99.9% | 101% | 92.2% | 103% | 98.4% | 98.5%
13 | O=C1NC(=Nc2ccc(O)cc2)S/C1=C\c1cccs1 | 11.6% | 2.94% (active) | 48.5% | 84.5% | 48.8% | 62.6% | 38.5% | 8.01% (active) | 32.6% | 32.1% | 32.5% | 35.8% | -24.7% (active) | 27.2% | 11.8% | 32.9% | 59% | 13.9%
14 | CCCCCSB(SCCCCC)c1ccccc1 | 98.5% | 100% | 97% | 101% | 100% | 104% | 97.1% | 109% | 109% | 98.4% | 94.3% | 105% | 103% | 100% | 104% | 106% | 88.7% | 107%
15 | COc1ccc(C2=NN(C(C)=O)C(c3ccc(Oc4ccnc5cc(Cl)ccc45)c(OC)c3)C2)cc1 (stereo unspecified) | 74.4% | 77.1% | 24% | 84.4% | -17.2% (active) | 24.5% | 79.7% | 37.1% | 58.9% | 44.7% | 16.2% | 79.5% | 57% | 74.3% | 37.6% | 25% | 57.2% | 72.9%
16 | O=C(CCCCCCN1CC(=O)N2[C@@H](C3CCCCC3)c3[nH]c4ccccc4c3C[C@H]2C1=O)NO | 11.5% | 39.5% | 54.1% | 66.6% | 84.6% | 71.5% | 29% | 71.1% | 70.2% | 105% | 44.2% | 80.6% | 60.6% | 47% | 51.6% | 27% | 94% | 81.3%
17 | O=C(Nc1cccc(NC(=O)C2CCCCC2)c1)c1ccccn1 | 88.9% | 105% | 104% | 105% | 101% | 102% | 98.7% | 104% | 111% | 93.8% | 95.7% | 102% | 102% | 115% | 86.4% | 93.6% | 87.4% | 98.6%
